Reference: PubChem BioAssay (NCATS)
Results filed as inconclusive are left out. Calls of active or inactive are those of the source. Unless noted, calls follow the shape of the dose curve; as a rule, active = well fitted curve in the direction sought with a large enough effect; inconclusive = small, poorly fitted or top-dose-only effect, or another doubt; inactive = no such curve, though single readings can be large; an effect the other way counts as inactive or inconclusive.

Experiments:
[1] = AP1 Signaling Pathway (AID 357; active = well fitted curve in either direction with a large enough effect, not every such curve was filed as active;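 also: ME-180 reporter cells stimulated with EGF at its EC50 level; % is scaled to controls: 0 for no effect and ±100 for the full control effect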); details: ME-180 AP-1-bla reporter, EGF-induced, beta-lactamase ratio, 5 h; at 7.69 µM (top of the series) unless noted
Method in brief: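 In this screen, ME-180 cells in Opti-MEM with 0.5% dialyzed FBS received EC50 EGF and compound titrations for 5 h. AP-1 reporter beta-lactamase was detected via CCF4 ratio, giving AC50 for positive and negative modulators.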

[2] = biological target: Cytochrome P450 1A2 (Homo sapiens) (UniProt P05177); assay: p450-cyp1a2 (AID 410; calls by dose curve; also: potency is read from the fitted curve at half-maximal effect); details: recombinant CYP1A2, luciferin-ME demethylation, luminescence; series mostly up to 57 µM
Cytochrome P450 1A2 (Homo sapiens), sequence (P05177 whole entry, looked up): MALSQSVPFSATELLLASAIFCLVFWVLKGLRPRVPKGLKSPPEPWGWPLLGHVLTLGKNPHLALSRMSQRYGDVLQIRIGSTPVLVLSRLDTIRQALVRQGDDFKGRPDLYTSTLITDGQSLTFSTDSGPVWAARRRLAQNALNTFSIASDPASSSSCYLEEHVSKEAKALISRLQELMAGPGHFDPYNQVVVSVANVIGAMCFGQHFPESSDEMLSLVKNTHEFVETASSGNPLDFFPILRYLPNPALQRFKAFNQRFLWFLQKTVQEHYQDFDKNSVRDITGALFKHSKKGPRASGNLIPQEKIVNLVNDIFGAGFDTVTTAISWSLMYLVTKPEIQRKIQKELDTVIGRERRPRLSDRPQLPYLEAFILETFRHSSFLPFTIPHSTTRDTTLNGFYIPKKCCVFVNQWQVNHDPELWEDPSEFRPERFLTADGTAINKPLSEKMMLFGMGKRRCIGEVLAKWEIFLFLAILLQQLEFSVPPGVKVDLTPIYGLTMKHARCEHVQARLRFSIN
Method in brief: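 Read-out is luminescence from luciferin produced by CYP1A2 demethylation of Luciferin-ME (100uM, at Km). Detection reagent stopped the 60 min NADPH-dependent reaction; signals were normalized to 57 uM furafylline.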

[3] = NFAT Signaling Pathway (AID 444; active = well fitted curve in either direction with a large enough effect, not every such curve was filed as active;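 also: carbachol stimulus at about its EC50 of 1 µM final; % is scaled to controls: 0 for no effect and ±100 for the full control effect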); details: Jurkat NFAT-bla M1, carbachol, beta-lactamase ratio, 5 h; at 7.69 µM (top of the series) unless noted
Method in brief: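 Jurkat cells carrying an NFAT-driven β-lactamase reporter and co-transfected muscarinic M1 receptor were treated with compound plus carbachol (1 uM final, an EC50 level) for 5 h at 37 °C. CCF4 loading followed for 1 h at RT; 460/530 nm ratio gave %activity.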

[4] = Stat Signaling Pathway (AID 446; active = well fitted curve in either direction with a large enough effect, not every such curve was filed as active;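 also: ME-180 cervical cancer cells given 40 pM IL-6 alongside compound; SIE-controlled beta-lactamase reporter measured as 460/530 nm FRET emission ratio; % is scaled to controls: 0 for no effect and ±100 for the full control effect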); details: ME-180 SIE beta-lactamase reporter, IL-6 stimulated, 5 h; at 7.69 µM (top of the series) unless noted
Method in brief: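 FRET read-out (405 nm excitation, 460/530 nm emission) of a beta-lactamase reporter under a STAT-inducible element in ME-180 cervical carcinoma cells. Cells with compound receive 40 pM IL-6 for 5 h. Values are normalised to AC90 stimulation and AC90 JAK-inhibitor controls.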

[5] = biological target: Glucocorticoid receptor (Homo sapiens) (UniProt P04150); assay: GR-GFP Redistribution (AID 450;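 active = compounds whose dose series gives a full or clear partial fitted curve of increased nuclear translocation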; also: potency is read from the fitted curve at half-maximal effect); details: U2OS GR-GFP nuclear translocation, laser cytometry, 2 h
Glucocorticoid receptor (Homo sapiens), sequence (P04150 whole entry, looked up, the tested form may be a part): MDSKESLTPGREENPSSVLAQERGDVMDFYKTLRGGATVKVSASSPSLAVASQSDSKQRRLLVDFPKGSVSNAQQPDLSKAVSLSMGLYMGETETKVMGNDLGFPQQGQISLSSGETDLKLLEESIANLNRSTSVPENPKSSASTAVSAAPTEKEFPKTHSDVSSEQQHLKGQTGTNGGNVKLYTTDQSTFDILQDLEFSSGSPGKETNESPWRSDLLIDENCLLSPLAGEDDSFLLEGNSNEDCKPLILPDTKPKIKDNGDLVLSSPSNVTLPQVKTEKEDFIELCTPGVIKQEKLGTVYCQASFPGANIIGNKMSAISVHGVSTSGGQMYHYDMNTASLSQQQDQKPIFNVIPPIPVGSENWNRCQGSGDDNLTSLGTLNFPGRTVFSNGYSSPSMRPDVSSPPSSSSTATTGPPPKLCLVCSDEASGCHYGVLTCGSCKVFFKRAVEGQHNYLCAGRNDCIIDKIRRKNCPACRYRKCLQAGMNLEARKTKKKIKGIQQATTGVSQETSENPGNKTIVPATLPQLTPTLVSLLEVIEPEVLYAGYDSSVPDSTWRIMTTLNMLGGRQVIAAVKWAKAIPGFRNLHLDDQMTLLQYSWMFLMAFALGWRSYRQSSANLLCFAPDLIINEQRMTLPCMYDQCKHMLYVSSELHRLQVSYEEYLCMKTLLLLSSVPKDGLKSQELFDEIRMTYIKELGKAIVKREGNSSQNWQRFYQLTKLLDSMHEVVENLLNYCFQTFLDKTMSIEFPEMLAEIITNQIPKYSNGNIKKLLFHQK

[6] = biological target: Glucocorticoid receptor (Homo sapiens) (UniProt P04150); assay: GR-EFC Redistribution (AID 451; calls by dose curve; also: potency is read from the fitted curve at half-maximal effect); details: CHO-K1 GR-EFC translocation, beta-gal luminescence, 2 h
Method in brief: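 CHO-K1 cells stably expressing nuclear-localized β-gal enzyme acceptor and GR fused C-terminally to the enzyme donor fragment; ligand-driven nuclear translocation restores β-gal by complementation. Compounds titrated up to 46 uM final, 2 h at 37 °C; luminescence read.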

[7] = biological target: Mitogen-activated protein kinase 10 (Mus musculus) (UniProt Q61831); assay: JNK3 AlphaScreen Assay (AID 530; active = well fitted curve in either direction with a large enough effect, not every such curve was filed as active;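 also: kinase came from lysate of stimulated human HepG2 cells; signal reports phosphorylation of biotinylated GST-cJun 1-79 at Ser73 with 10 µM ATP; % is scaled to controls: 0 for no effect and ±100 for the full control effect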); details: JNK3 lysate, c-Jun phosphorylation; series mostly up to 57.1 µM
Method in brief: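 Biotinylated GST-cJun(1-79) served as substrate for JNK3 in HepG2 lysates stimulated with IL-1beta and TNF-alpha. ATP was 10 uM final, pH 7.6. Ser73 phosphorylation was quantified by AlphaScreen (680 nm excitation).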

[8] = biological target: 3',5'-cyclic-AMP phosphodiesterase 4B (Homo sapiens) (UniProt Q07343); assay: qHTS Assay for Inhibitors of PDE-IV (AID 607; active = well fitted activation curve with a large enough effect in the main read-out, with a control signal flat, not every such curve was filed as active; also: % of control where 0% means no effect); details: HEK293 ACTOne CNG channel cells, membrane potential fluorescence; series mostly up to 22.9 µM
3',5'-cyclic-AMP phosphodiesterase 4B (Homo sapiens), sequence (Q07343 whole entry, looked up): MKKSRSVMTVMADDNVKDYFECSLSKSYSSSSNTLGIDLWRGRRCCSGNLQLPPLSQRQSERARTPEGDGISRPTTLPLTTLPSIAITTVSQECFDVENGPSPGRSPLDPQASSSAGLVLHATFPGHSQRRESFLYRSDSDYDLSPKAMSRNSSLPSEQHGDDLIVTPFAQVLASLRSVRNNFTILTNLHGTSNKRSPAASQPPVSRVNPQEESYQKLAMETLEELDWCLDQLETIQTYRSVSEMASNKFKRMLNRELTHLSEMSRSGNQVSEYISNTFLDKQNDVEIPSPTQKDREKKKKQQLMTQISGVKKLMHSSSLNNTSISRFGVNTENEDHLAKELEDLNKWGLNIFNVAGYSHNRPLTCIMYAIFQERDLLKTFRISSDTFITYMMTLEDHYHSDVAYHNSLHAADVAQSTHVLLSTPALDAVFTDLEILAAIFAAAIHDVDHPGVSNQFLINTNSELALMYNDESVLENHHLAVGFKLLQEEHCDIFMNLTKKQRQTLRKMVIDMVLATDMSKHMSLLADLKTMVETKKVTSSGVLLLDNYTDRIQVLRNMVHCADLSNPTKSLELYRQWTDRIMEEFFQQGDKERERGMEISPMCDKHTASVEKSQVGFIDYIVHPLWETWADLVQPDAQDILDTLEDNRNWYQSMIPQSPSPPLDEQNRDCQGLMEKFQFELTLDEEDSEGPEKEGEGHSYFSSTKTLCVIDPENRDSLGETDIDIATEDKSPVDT
Method in brief: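 Cell-based read-out of cAMP via a modified cyclic nucleotide-gated channel and membrane potential dye (535/590 nm) in HEK293 cells expressing PDE4 endogenously. Compounds tested up to 22.9 uM final; 100 uM RO 20-1724 reference.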

[9] = biological target: Cytochrome P450 3A4 (Homo sapiens) (UniProt P08684); assay: qHTS Assay for Activators of Cytochrome P450 3A4 (AID 885); details: recombinant CYP3A4, Luciferin-PPXE luminescence, 60 min; series mostly up to 57.1 µM; also: nearly all actives have a fitted effect of over 65% in size
Cytochrome P450 3A4 (Homo sapiens), sequence (P08684 whole entry, looked up): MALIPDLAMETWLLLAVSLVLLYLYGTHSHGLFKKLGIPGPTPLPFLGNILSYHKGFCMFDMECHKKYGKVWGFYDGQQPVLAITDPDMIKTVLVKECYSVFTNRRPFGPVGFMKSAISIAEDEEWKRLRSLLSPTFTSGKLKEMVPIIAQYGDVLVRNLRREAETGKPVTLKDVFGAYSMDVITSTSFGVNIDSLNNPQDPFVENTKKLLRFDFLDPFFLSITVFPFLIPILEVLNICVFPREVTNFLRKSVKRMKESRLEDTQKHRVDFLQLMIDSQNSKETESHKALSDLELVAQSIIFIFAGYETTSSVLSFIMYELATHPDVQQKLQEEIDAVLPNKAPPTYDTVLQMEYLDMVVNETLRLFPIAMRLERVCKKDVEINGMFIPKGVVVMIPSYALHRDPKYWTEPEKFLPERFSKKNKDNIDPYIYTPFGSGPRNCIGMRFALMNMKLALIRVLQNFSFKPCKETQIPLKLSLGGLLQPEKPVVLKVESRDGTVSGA
Method in brief: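 Luminescent readout of luciferin formed from 25 uM Luciferin-PPXE (KM level) by 20 nM CYP3A4 in 200 mM KPO4, with 60 min NADPH-driven reaction at room temperature after 10 min compound exposure. Ketoconazole (57 uM) defined 100% inhibition.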

[10] = biological target: Dual specificity protein kinase CLK4 (Homo sapiens) (UniProt Q9HAZ1); assay: qHTS Assay for Inhibitors of CDC-like Kinase 4 (Kinase-Glo Assay) (AID 1770); details: recombinant Clk4, Kinase-Glo ATP depletion luminescence; series mostly up to 66.7 µM; also: nearly all actives have a fitted effect of over 65% in size; also: potency is read from the fitted curve at half-maximal effect
Dual specificity protein kinase CLK4 (Homo sapiens), sequence (Q9HAZ1 whole entry, looked up): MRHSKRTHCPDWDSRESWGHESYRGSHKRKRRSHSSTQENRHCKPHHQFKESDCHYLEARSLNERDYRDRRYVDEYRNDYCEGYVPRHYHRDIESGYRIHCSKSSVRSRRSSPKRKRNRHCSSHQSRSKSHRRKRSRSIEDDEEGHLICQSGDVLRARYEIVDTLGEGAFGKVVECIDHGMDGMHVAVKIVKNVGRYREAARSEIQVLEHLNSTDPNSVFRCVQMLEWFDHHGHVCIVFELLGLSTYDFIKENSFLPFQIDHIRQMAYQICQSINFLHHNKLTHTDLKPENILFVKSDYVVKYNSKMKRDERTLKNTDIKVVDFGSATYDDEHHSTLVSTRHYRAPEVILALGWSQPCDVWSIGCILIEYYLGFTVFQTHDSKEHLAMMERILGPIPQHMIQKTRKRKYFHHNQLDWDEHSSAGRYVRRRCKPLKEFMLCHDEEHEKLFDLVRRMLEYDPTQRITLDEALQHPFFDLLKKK
Method in brief: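 Readout: Kinase-Glo luminescence from ATP left after a 4.5 h room-temperature reaction of 25 nM Clk4 with 100 uM RS peptide and 1 uM ATP (final). Buffer: 25 mM Tris pH 7.5, 10 mM MgCl2.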

[11] = biological target: Dual specificity protein kinase CLK4 (Homo sapiens) (UniProt Q9HAZ1); assay: qHTS Assay for Inhibitors of CDC-like Kinase 4 (ADP-Glo Assay) (AID 1771); details: recombinant CLK4, ADP-Glo luminescence; series mostly up to 80 µM; also: nearly all actives have a fitted effect of over 70% in size; also: potency is read from the fitted curve at half-maximal effect
Method in brief: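 In this ADP-Glo format, 1 uM ATP and 100 uM RS peptide served as substrates for 25 nM Clk4 in Mg2+/EGTA/DTT/Triton buffer; reactions ran 1 hr at room temperature before luminescent ADP quantification.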

[12] = biological target: Dual specificity protein kinase CLK4 (Homo sapiens) (UniProt Q9HAZ1); assay: qHTS Assay for Inhibitors of CDC-like Kinase 4 (ADP-FP Assay) (AID 1795); details: Transcreener ADP fluorescence polarization; series mostly up to 50 µM;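 also: recombinant human CLK4 phosphorylating RS repeat peptide at 1 µM ATP; % is scaled to controls: 0 for no effect and ±100 for the full control effect; nearly all actives have a fitted effect of over 60% in size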
Method in brief: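 FP readout: Orange Transcreener ADP2 tracer (4 nM) plus ADP antibody, read after 30 min at room temperature. Kinase step: 6.25 nM Clk4, 100 uM RS peptide, 1 uM ATP, pH 7.5, 1 h.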

[13] = Primary qHTS for small molecule stabilizers of the endoplasmic reticulum resident proteome: Secreted ER Calcium Modulated Protein (SERCaMP) assay (AID 1508630); details: SH-SY5Y GLuc-SERCaMP (Gaussia luciferase released on ER calcium loss) secretion, thapsigargin, luminescence; series mostly up to 38.4 µM; also: % is scaled to controls: 0 for no effect and ±100 for the full control effect
Method in brief: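 The SH-SY5Y reporter protocol was run at 3 concentrations up to 38.3 uM (primary) or 11 concentrations (follow-up): 16 h compound, 100 nM thapsigargin for 4 h, then extracellular luciferase luminescence.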

[14] = biological target: Ubiquitin carboxyl-terminal hydrolase 1 (Homo sapiens) (UniProt O94782); assay: Inhibitors of USP1/UAF1: Pilot qHTS (AID 504865); details: purified USP1/UAF1, Ub-rhodamine cleavage fluorescence; series mostly up to 54.9 µM; also: nearly all actives have a fitted effect of over 35% in size; also: potency is read from the fitted curve at half-maximal effect
Ubiquitin carboxyl-terminal hydrolase 1 (Homo sapiens), sequence (O94782 whole entry, looked up): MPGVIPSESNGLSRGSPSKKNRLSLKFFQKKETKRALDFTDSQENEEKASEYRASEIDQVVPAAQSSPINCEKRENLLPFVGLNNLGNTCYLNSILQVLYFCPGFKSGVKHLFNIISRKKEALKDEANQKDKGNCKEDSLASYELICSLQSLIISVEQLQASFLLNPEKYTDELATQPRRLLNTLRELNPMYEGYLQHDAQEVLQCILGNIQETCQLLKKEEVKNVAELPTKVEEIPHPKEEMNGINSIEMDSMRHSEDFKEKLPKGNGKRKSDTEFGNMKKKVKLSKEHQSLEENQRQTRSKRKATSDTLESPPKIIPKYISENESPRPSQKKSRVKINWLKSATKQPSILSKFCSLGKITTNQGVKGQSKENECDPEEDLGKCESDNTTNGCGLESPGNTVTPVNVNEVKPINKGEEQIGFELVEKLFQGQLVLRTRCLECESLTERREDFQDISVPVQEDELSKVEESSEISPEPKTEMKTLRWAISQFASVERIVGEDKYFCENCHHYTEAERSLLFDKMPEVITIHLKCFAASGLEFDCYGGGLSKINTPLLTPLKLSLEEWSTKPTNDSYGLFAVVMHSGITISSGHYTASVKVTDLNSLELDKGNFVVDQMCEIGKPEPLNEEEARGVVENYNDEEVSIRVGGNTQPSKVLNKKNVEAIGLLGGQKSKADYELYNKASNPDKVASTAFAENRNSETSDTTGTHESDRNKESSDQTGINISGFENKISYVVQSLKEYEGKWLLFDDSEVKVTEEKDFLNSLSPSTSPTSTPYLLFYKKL
Method in brief: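 1nM USP1/UAF1 + cpd, 15 min RT; start w/ Ub-Rho 150nM final; kinetic FL 480/540 nm, 6 reads q60 s. Buffer 50mM HEPES pH 7.8, 0.5mM EDTA, 1mM TCEP, 0.01% Tween-20, 0.1 mg/ml BSA.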

[15] = biological target: Lysosomal acid glucosylceramidase (Homo sapiens) (UniProt P04062); assay: Glucocerebrosidase-p2 (AID 348; in the data active = potency below about 10 µM; also: potency is read from the fitted curve at half-maximal effect); details: purified GBA, blue fluorogenic substrate, 40 min
Lysosomal acid glucosylceramidase (Homo sapiens), sequence (P04062 whole entry, looked up): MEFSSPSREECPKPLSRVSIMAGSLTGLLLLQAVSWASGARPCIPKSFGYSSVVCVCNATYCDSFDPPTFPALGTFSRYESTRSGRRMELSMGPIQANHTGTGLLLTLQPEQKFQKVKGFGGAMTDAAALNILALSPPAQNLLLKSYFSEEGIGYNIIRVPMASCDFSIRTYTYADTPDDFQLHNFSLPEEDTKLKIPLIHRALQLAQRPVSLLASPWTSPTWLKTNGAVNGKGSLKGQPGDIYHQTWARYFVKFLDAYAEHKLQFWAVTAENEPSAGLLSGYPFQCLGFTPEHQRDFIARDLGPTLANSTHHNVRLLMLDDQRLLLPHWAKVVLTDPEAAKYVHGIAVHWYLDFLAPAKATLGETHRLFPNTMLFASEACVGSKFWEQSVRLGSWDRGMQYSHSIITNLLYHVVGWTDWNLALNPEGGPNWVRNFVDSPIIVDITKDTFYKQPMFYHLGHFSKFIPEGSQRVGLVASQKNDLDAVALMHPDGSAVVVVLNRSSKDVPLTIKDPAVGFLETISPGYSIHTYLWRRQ
Method in brief: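 Normal human glucocerebrosidase (0.2 nM) with blue fluorogenic substrate (80 uM final) in citrate/phosphate pH 5.9 with 10mM sodium taurocholate, 0.01% tween-20; 40 min RT, NaOH/glycine stop; fluorescence Ex 365/Em 440; AC50 from a titration from 0.6 nM upwards.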

[16] = qHTS Assay for Identification of Small Molecule Agonists for Hypoxia Response Element Signaling Pathway (AID 914; active = well fitted activation curve with a large enough effect in the signal ratio, with a control signal flat, not every such curve was filed as active; the % refers to the signal ratio; also: potency is read from the fitted curve at half-maximal effect; as to activation: % of control where 0% means no effect); details: ME-180 (cervical carcinoma) HRE-bla reporter, beta-lactamase ratio, CoCl2, 17 h; activation: stronger effect = higher value
Method in brief: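 AC50 values come from titration-series %Activity, taken as the 460/530nm ratio of CCF4 fluorescence (excitation 405nm). CellSensor HRE-bla ME-180 cells were treated 17 hours at 37 C with compound plus an EC50 level of CoCl2.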

[17] = biological target: Cytochrome P450 3A4 (Homo sapiens) (UniProt P08684); assay: qHTS Assay for Inhibitors and Substrates of Cytochrome P450 3A4 (AID 884); details: recombinant CYP3A4, Luciferin-PPXE luminescence; series mostly up to 57.1 µM; also: potency is read from the fitted curve at half-maximal effect; nearly all actives have a fitted effect of over 50% in size
Method in brief: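 Luminescent readout of luciferin produced by CYP3A4 (20 nM) dealkylation of Luciferin-PPXE, 25 uM (its KM). NADPH-driven reaction ran 60 min at RT after 10 min compound preincubation; data scaled to 57 uM ketoconazole as 100% inhibition.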

[18] = biological target: Cytochrome P450 2C19 (Homo sapiens) (UniProt P33261); assay: qHTS Assay for Inhibitors and Substrates of Cytochrome P450 2C19 (AID 899); details: recombinant CYP2C19, luciferin-H EGE luminescence; series mostly up to 57.1 µM; also: potency is read from the fitted curve at half-maximal effect; nearly all actives have a fitted effect of over 60% in size
Method in brief: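 Human CYP2C19 (5nM) with Luciferin-H EGE at 10uM (its KM) in 50mM KPO4 was preincubated with compound for 10 min at 37C. NADPH regeneration started a 60 min 37C reaction. Luciferin was read by luminescence, normalized to 57uM ketoconazole.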

[19] = biological target: Cytochrome P450 2D6 (Homo sapiens) (UniProt P10635); assay: qHTS Assay for Inhibitors and Substrates of Cytochrome P450 2D6 (AID 891); details: recombinant CYP2D6, luciferin-ME EGE luminescence; series mostly up to 57.1 µM; also: potency is read from the fitted curve at half-maximal effect; nearly all actives have a fitted effect of over 60% in size
Cytochrome P450 2D6 (Homo sapiens), sequence (P10635 whole entry, looked up): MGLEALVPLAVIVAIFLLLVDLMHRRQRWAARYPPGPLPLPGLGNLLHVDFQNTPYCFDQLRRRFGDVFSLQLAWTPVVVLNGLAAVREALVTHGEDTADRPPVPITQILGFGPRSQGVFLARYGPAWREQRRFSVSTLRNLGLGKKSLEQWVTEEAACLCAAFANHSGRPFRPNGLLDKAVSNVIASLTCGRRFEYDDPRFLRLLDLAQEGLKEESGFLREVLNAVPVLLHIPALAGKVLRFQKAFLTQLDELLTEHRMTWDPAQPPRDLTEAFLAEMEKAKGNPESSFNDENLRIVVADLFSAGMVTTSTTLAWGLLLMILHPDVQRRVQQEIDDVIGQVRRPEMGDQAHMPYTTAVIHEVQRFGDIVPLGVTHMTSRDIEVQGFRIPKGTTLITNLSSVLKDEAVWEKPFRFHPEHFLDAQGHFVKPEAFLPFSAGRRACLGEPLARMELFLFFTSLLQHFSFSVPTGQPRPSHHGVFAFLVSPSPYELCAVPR
Method in brief: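 Luminescent read-out of luciferin formed by 5 nM human CYP2D6 demethylating 30 uM Luciferin-ME EGE (Km level) over 60 min at room temperature after NADPH regeneration addition. Data normalized to full inhibition by 1.43 uM quinidine.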

CN1CCN(c2ncc3nc(-c4cn(C)c5ccccc45)c(=O)n(-c4ccccc4)c3n2)CC1
inactive: activity change, negative = inhibition [1] 2.43% | activity change, negative = inhibition [3] 20% | activity, negative = inhibition [4] 4.99% | Potency [5] > 9.22 µM | Potency [6] > 46 µM | Potency [7] | Potency [8] | Potency [9] | Potency [10] | Potency [11] | Potency [12] | outcome [13]
active: Potency [2] 15.8 µM

CCNc1ncc2nc(-c3cn(C)c4ccccc34)c(=O)n(C[C@H]3CCCO3)c2n1
active: Potency [2] 10 µM
inactive: activity change, negative = inhibition [1] -16.7% | activity change, negative = inhibition [3] 16.3% | activity, negative = inhibition [4] 9.05% | Potency [5] > 9.22 µM | Potency [6] > 46 µM | Potency [7] | Potency [10] | Potency [11] | Potency [12] | Potency [14] | outcome [13]

CN1CCN(c2ncc3nc(-c4cccs4)c(=O)n(Cc4ccc(F)cc4)c3n2)CC1
inactive: Potency [15] > 11.4 µM | Potency [5] > 9.22 µM | Potency [6] > 46 µM | Potency [8] | Potency [10] | Potency [11] | Potency [12] | Potency [14] | outcome [13]

O=c1c(-c2cccc(Cl)c2)nc2cncnc2n1-c1ccccc1
active: Potency [2] 2 µM
inactive: activity change, negative = inhibition [1] -18.9% | activity change, negative = inhibition [3] 9.76% | activity, negative = inhibition [4] 0.546% | Potency [5] > 9.22 µM | Potency [6] > 46 µM | Potency [7] | Potency [9] | Potency [10] | Potency [11] | Potency [12] | Potency [14] | outcome [13]

Cc1cccc(CNc2ccnc(-c3ccccc3C(F)(F)F)n2)c1
inactive: activity change, negative = inhibition [1] -10.1% | activity change, negative = inhibition [3] 1.23% | activity, negative = inhibition [4] 5.48% | Potency [5] > 46 µM | Potency [6] > 46 µM | Potency [7] | activation [16] -2.48% | Potency [10] | Potency [11] | Potency [12] | outcome [13]
active: Potency [2] 6.31 µM | Potency [14] 3.98 µM

Cc1cnc(CNc2ncncc2-c2ccc3c(c2)OCO3)cn1
inactive: Potency [15] > 11.4 µM | activity change, negative = inhibition [1] -10.4% | activity change, negative = inhibition [3] -2.24% | activity, negative = inhibition [4] 4.5% | Potency [5] > 46 µM | Potency [6] > 46 µM | Potency [7] | Potency [8] | Potency [9] | Potency [14] | outcome [13]
active: Potency [2] 2 µM | Potency [17] 1.58 µM | Potency [10] 14.1 µM | Potency [11] 15.8 µM

COc1cccc(-c2cc(NCc3cnc(C)cn3)ncn2)c1
active: Potency [2] 5.01 µM | Potency [10] 17.8 µM | Potency [11] 15.8 µM
inactive: Potency [15] > 11.4 µM | activity change, negative = inhibition [1] 12.1% | activity change, negative = inhibition [3] -0.299% | activity, negative = inhibition [4] -1.25% | Potency [5] > 46 µM | Potency [6] > 46 µM | Potency [7] | Potency [8] | Potency [9] | Potency [14] | outcome [13]

CN(C)C(=O)c1ccc(-c2cncnc2NCc2cccnc2)cc1
active: Potency [2] 5.01 µM | Potency [17] 5.01 µM | Potency [18] 2.51 µM
inactive: Potency [15] > 11.4 µM | activity change, negative = inhibition [1] 22% | activity change, negative = inhibition [3] 3.94% | activity, negative = inhibition [4] 17.6% | Potency [5] > 46 µM | Potency [6] > 46 µM | Potency [7] | Potency [8] | Potency [9] | Potency [10] | Potency [11] | Potency [14] | outcome [13]

Clc1ccccc1-c1nccc(NCc2ccccc2)n1
inactive: activity change, negative = inhibition [1] 12.5% | activity change, negative = inhibition [3] 10.7% | activity, negative = inhibition [4] -6.25% | Potency [5] > 46 µM | Potency [6] > 46 µM | Potency [7] | Potency [10] | Potency [11] | Potency [12] | outcome [13]
active: Potency [14] 28.2 µM

COc1cccc(-c2nc(NCCNC(C)=O)c3ccccc3n2)c1
active: Potency [2] 2.51 µM | Potency [19] 3.98 µM | Potency [10] 31.6 µM | Potency [11] 28.2 µM
inactive: Potency [15] > 11.4 µM | activity change, negative = inhibition [1] -4.33% | activity change, negative = inhibition [3] 8.46% | activity, negative = inhibition [4] 3.51% | Potency [5] > 46 µM | Potency [6] > 46 µM | Potency [7] | Potency [8] | Potency [9] | Potency [14] | outcome [13]

Cn1c(=O)c(-c2cc(F)cc(F)c2)nc2cnc(N3CCNCC3)nc21
inactive: Potency [5] > 9.22 µM | Potency [6] > 46 µM | Potency [7] | Potency [8] | Potency [9] | Potency [10] | Potency [11] | Potency [12] | Potency [14] | outcome [13]
active: Potency [16] 3.16 µM
